According to PMC4336329 (PLoS ONE, 2015):
About 14,000 (4.5%) of roughly 310,000 compounds showed an effect of 50% or more. Effects have a minus sign here. Only a selection was taken, and strong results are over-represented in it overall.

The molecules below were run against human ether-à-go-go-related gene (hERG) potassium channel (human, UniProt Q12809) (assay: primary screen, population patch clamp on CHO cells stably expressing hERG; higher = less effect of the substance).
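Further: peak tail current of the secondary pulse compared with the same well before compound.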

Chain of human ether-à-go-go-related gene (hERG) potassium channel (Q12809 whole entry, looked up): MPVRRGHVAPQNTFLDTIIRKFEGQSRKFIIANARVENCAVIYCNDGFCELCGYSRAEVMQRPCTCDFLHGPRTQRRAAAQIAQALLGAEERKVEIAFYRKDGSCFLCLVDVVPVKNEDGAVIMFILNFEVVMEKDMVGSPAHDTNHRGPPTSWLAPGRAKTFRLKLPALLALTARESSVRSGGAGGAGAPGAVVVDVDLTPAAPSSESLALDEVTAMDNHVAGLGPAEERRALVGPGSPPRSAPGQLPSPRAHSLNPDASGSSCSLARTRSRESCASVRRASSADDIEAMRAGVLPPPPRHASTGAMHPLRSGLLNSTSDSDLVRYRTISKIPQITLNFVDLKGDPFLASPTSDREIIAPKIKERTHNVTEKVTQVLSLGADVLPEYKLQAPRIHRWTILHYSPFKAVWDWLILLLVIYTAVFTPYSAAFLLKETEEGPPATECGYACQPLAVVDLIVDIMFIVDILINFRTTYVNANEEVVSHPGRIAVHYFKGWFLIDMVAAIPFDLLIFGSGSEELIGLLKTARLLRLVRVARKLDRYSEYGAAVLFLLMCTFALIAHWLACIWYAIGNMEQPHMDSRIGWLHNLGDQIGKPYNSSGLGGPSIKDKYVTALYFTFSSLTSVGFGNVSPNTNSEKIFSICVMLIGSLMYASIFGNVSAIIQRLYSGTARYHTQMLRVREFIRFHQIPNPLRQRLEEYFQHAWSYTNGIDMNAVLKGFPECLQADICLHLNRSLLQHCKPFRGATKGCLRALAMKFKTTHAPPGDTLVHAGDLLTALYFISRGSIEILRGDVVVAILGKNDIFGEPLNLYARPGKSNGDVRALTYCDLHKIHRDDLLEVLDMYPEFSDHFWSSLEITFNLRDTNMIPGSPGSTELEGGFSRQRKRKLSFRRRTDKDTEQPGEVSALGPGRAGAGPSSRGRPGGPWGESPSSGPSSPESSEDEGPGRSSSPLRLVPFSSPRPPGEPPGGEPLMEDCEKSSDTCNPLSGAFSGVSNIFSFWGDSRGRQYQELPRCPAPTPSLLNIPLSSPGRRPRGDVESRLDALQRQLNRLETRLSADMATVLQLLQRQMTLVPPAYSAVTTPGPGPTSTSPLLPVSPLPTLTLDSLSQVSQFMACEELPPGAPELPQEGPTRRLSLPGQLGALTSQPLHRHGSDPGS

Compound | hERG current change (%, negative = inhibition) at 10uM [%]
CCCCN1CCc2c(c3ccccc3n2Cc2ccccc2)C1 | -72.9
O=C(CSc1cccc[n+]1[O-])c1cc2ccccc2o1 | -4.46
O=C(CN1C(=O)NC(Cc2ccccc2)C1=O)Nc1ccc(F)cc1 (stereo not drawn) | -7.41
O=C(Oc1ccc(F)cc1)c1ccc2c(=O)n3c(nc2c1)CCC3 | -21.6
O=C(c1ccco1)N1CCN(C(=O)c2ccc(-c3cccc(C(F)(F)F)c3)o2)CC1 | -79.9
Cn1c(SCC(=O)Nc2ccc(F)cc2)nnc1-c1cccnc1 | -11.5
COc1ccc(-c2csc(NC(=O)c3ccccc3NS(=O)(=O)c3ccc(F)c(F)c3)n2)cc1 | 19.3
CCOc1ccc2oc(-c3ccccc3)c(C(=O)N3CCN(C)CC3)c2c1 | -9.67
O=C(Cn1cncn1)N/N=C/c1cccc2ccccc12 | -4.06
CCc1ccc(NC(=O)NCC2CCN(c3ccc(OC)cc3)C2)cc1 (stereo not drawn) | -6.79
C[C@@H](C(=O)NCc1ccccc1)[C@H]1C[C@]1(C)[C@H](NC(=O)OCc1ccccc1)c1ccccc1 | -21.3
Cl.Fc1ccc(C(OCCN2CCN(CCCc3ccccc3)CC2)c2ccc(F)cc2)cc1 | -77.4
O=C(NCc1ccco1)c1cc(-c2ccccc2)nc2ccccc12 | -16.5
CCc1cc(C(=O)c2ccc(OC)cc2)c(NC(=O)CN2CCCC2)s1 | -12.4
CC(=O)c1cccc(NC(=O)CCNC(=O)c2ccccc2Cl)c1 | 11.4
C[C@@H](NC(=O)c1nc[nH]c1C(=O)NC1CCN(C(=O)OC(C)(C)C)CC1)c1ccccc1 | -14.4
COc1ccc(C(=O)CC(=O)C(=O)Nc2ccc(C)c(C)c2)cc1 | -12.2
CCCNS(=O)(=O)c1ccc2c(c1)CCCN2C(C)=O | -4.81
O=C(NC1CC(=O)N(c2ccc3c(c2)OCCO3)C1)N1CCCCC1 (stereo not drawn) | 12.4
O=C(CSC(=S)N1CCOCC1)Nc1nccs1 | -1.54
CC(NC(=O)c1ccc([N+](=O)[O-])cc1[N+](=O)[O-])c1ccc(-c2ccccc2)cc1 (stereo not drawn) | -1.64
CC1CCN(C(=O)COC(=O)c2cc3ccccc3cc2O)CC1 | 3.92

Compound | hERG current change (%, negative = inhibition) at 10uM [%]
O=C(Nc1ccc(Cl)cc1)N1CCCN(c2ccc(C(F)(F)F)cc2[N+](=O)[O-])CC1 | 4.29
O=C(O)c1ccc(Cl)c2c1C1C=CCC1C(c1ccccn1)N2 (stereo not drawn) | 7.76
CCCCCn1c(SCCC(C)C)nc2c1c(=O)[nH]c(=O)n2C | -11.9
CCn1cc(CN2CCC(C(=O)Nc3cccc(-c4cccc(Cl)c4)c3)CC2)c(C)n1 | -78.9
COc1ccccc1N1CCN(CCCCOc2ccc(C)cc2C)CC1.O=C(O)C(=O)O | -50.3
O=C(O)c1cc(C(F)(F)F)nc2ccccc12 | 3.92
CCOC(=O)C1CCN(CCCSc2ccc(Cl)cc2)CC1.Cl | -72.7
CC(C)Cn1c(CCCNC(=O)c2ccc(F)cc2)nc2ccccc21 | -50.3
CC(=O)c1cccc(NC(=O)CN2CCN(Cc3ccccc3)CC2)c1.Cl | -10.9
C=CCN(c1ccc(C(=O)N(CC)CC)cc1)S(C)(=O)=O | -4.12
CCc1noc(C)c1C(=O)Nc1cc(C(F)(F)F)ccc1-n1cncn1 | -21.3
Br.C=CCN1CCc2cccc3c2[C@H]1Cc1ccc(O)c(O)c1-3 | -19.3
Cc1nc(SCC(=O)N2CC(=O)Nc3ccccc32)c2c(C)c(C)sc2n1 | -5.65
COc1ccc(S(=O)(=O)NCC(c2ccc3c(c2)OCO3)N2CCN(C)CC2)cc1OC (stereo not drawn) | -15.5
O=C(CSc1nc2ccc([N+](=O)[O-])cc2s1)NC1CCS(=O)(=O)C1 (stereo not drawn) | -5.62
CCCCCCCCNC(=O)c1cccnc1SCC(=O)Nc1ccc(OC)cc1OC | 5.99
Cn1nc(-c2ccc(C(=O)NC3CCCCC3)cc2)c2ccccc2c1=O | -52.4
CCc1ccc(C(=O)c2cnc3ccc(OC)cc3c2N2CCN(CC)CC2)cc1 | -67.7
Cc1nc2nc(-c3ccccc3)cc(=O)n2[nH]1 | 11.8
O=C(Nc1ccccc1C(F)(F)F)c1ccc(CN2CCC(Cc3ccccc3)CC2)cc1 | -42.4
O=c1[nH][nH]cc1C=Nc1ccc(Oc2ccccc2)cc1 | 11.6
CCC(=O)Nc1c2c(nn1-c1ccc(OC)cc1)CS(=O)C2 (stereo not drawn) | 9.94

Compound | hERG current change (%, negative = inhibition) at 10uM [%]
O=C(NC1CCCCCC1)C1CCN(S(=O)(=O)c2cnc[nH]2)CC1 | 8.78
Cc1ccc2[nH]c(C(=O)O)c(NC(=O)CN3CCN(c4cccc(C)c4C)CC3)c2c1.Cl | 13.1
O=C(Cc1ccccc1)Nc1ccccc1N1CCCC1 | 9.76
CCC(Oc1ccccc1)C(=O)Nc1ccccc1C(=O)N1CCN(C)CC1 (stereo not drawn) | 0.0528
CCOc1ccc(NC(=O)c2ccc(NC(=O)c3ccc(CN4CCOCC4)cc3)cc2)cc1 | 9.33
CCN(CC)C(=O)c1cc2c(=O)c3cc(Cl)ccc3oc2nc1C | -66.1
CC(Cc1ccccc1Sc1ccc(O)cc1)N(C)C.CCO.Cl (stereo not drawn) | -69.5
O=C(O)CCC(=O)NNc1nc(-c2ccccc2)c2cc(Cl)ccc2n1 | 14.4
Cc1ccc2c(c1)C1CN(C)CCC1N2C(=S)Nc1cccnc1 (stereo not drawn) | -14
CN1CCC(=O)N([C@H](CN=[N+]=[N-])Cc2ccccc2)CC1 | 17.9
COCCNC(=S)N/N=C/c1c2ccccc2cc2ccccc12 | 15.5
O=C(C1CCCCC1)N1CCC(O)(c2ccc(Cl)cc2)CC1 | -10.7
O=C(NC1CC1)c1ccc2c(Cl)c3c(nc2c1)CCCC3 | -63.7
O=C(COc1ccc(C(=O)c2ccccc2)cc1)NCc1ccc(F)cc1 | -6.64
Cl.O=C1[C@H]2CCCC[C@H]2C(=O)N1CCCCN1CCN(c2nsc3ccccc23)CC1 | -74.3
Br.COc1cccc(C(=O)CSc2nccn2C)c1 | 24.2
COCC(=O)Nc1nnc(SCC(=O)N2C(C)CCCC2C)s1 (stereo not drawn) | 15.2
Cn1cc(CNCc2cnc3ccccn23)c(-c2ccc(Oc3ccccc3)cc2)n1 | -50
NC(=S)N1OC[C@@H]2COc3ccc4ccccc4c3[C@@H]21 | 4.27
CN(C)S(=O)(=O)c1cccc(C(=O)NCC2(N3CCOCC3)CCCCC2)c1 | -13.4
O=S(=O)(NCC(c1ccc2c(c1)OCO2)N1CCOCC1)c1ccc(Br)cc1 (stereo not drawn) | -16
Cc1cc(C(=O)Nc2ccc(C)c(S(=O)(=O)N3CCOCC3)c2)c(C)o1 | -6.59

Compound | hERG current change (%, negative = inhibition) at 10uM [%]
Br.O=C(CN1C2=NCCCN2c2ccccc21)c1ccc([N+](=O)[O-])cc1 | -75.1
Cc1csc(NC(=O)CCCNC(=O)c2ccc(Cl)cc2)n1 | -23.6
CCCCCCc1cc2cc(C(N)=O)c(=N)oc2cc1O | -59.8
O=c1[nH]nc(Sc2ncnc3sccc23)n1CCc1ccccc1 | -18.3
CC(C)CCNC(=O)C1CCN(Cc2cccc(OCc3ccccc3)c2)CC1.O=C(O)C(=O)O | -50.8
CCOC(=O)c1c(NC(=O)C2COc3ccccc3O2)sc2c1CCN(Cc1ccccc1)C2.Cl (stereo not drawn) | 0.603
CCOC(=O)c1cc(NC(=O)N(CC)CC)c(C)nc1C | 5.59
CCN1/C(=C\C=C2\C(=O)N(C)C(=S)N2C)Sc2ccccc21 | 24
CCOc1ccc(NC(=O)CCC(=O)Nc2cc(OC)c(NC(=O)c3ccco3)cc2OC)cc1 | 10.4
COc1cccc(-c2ccc3ncnc(NCc4cccc(C)c4)c3c2)c1 | -0.57
CCc1ccccc1NC(=O)c1ccc(CN2CCC(Cc3ccccc3)CC2)cc1 | -50.8
COc1ccc(CCN(C)C(=O)Cc2ccc(-c3ccccc3)cc2)cc1OC | -0.187
O=S(=O)(Nc1ccccc1)c1ccc2c(c1)CCO2 | 11
Cc1ccc(-c2csc3ncnc(N4CCN(C(=O)c5ccco5)CC4)c23)cc1 | -89.9
O=C(NC1CCCC1)C(NS(=O)(=O)c1cccc2nsnc12)c1ccccc1 (stereo not drawn) | -10.5
CCOC(=O)c1cc(C(O)(C(=O)OC)C(F)(F)F)c(/N=C/N(C)C)o1 (stereo not drawn) | -6.94
O=C(CCN1CCN(c2ccccc2)CC1)Nc1ccccc1 | -22.9
CCOc1ccc(/C=N/Nc2nc(N3CCCC3)nc(N3CCCC3)n2)cc1OC | -12
O=C(Cc1ccccc1F)OCN1C(=O)c2ccccc2C1=O | 21.5
Cc1ccccc1N1C(=O)NC(=O)/C(=C\c2cc(C)n(C)c2C)C1=O | -3.79
O=[N+]([O-])c1ccc(S(=O)(=O)NCC(c2cccnc2)N2CCc3ccccc3C2)cc1 (stereo not drawn) | -35.6
